Shown are actives, neighbours in structure and some others; about 2.1% of the full set was active somewhere.
TDP43 rescue = qHTS of TDP-43 Inhibitors | TDP-43 expressing yeast growth rescue, BacTiter-Glo, 24 h | Potency, µM (series often up to 46.1 µM), inactives show at the top dose growth rescue (activation), most hits filed as activators | 1.8% of 410,000 active | AID 652104, 2013; also: % of control where 0% means no effect; nearly all actives have a fitted effect of over 50% in size
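Cell-based yeast growth screen: TDP-43 expression induced in galactose, inoculum OD600=0.02 after raffinose pregrowth to mid-log. Read-out BacTiter-Glo luminescence at 24 hr, 30 deg C; inhibition of toxicity seen as signal increase.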
Abeta yeast res = qHTS for compounds that reverse cellular toxicity of Amyloid beta (A-beta) peptide in yeast: Primary Screen; Potency, µM (top dose mostly 46.1 µM), most hits filed as activators; yeast expressing A-beta42, growth rescue, OD600, 48 h; response scale: 0% DMSO, 100% iron-clioquinol control; 0.063% of 410,000 active; AID 1347071, 2019; also: nearly all actives have a fitted effect of over 55% in size
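Yeast growth medium received pinned compounds, then yeast cells expressing toxic A-beta were added; plates incubated at 30 C for 48 hr. Growth read as absorbance at 600 nm, normalized to DMSO and equimolar FeCl3 plus clioquinol controls.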
FUS suppressor = qHTS for Suppressors of FUS Proteinopathy: Primary screen using FUS-linked yeast assay. S. cerevisiae FUS-expressing, growth rescue, OD600, 24 h. AID 1347120, 2019. Potency, µM (series often up to 76.6 µM), actives largely listed as activators. 0.24% of 390,000 active;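 also: plate controls were DMSO vehicle for no effect and reference control for full effect; nearly all actives have a fitted effect of over 55% in size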
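FUS-expressing yeast, raffinose-pregrown, induced in 2% galactose minimal medium at OD 0.005; compounds in a dilution series, 24hr at 30C. Growth restoration read as absorbance at 600 nm. CP55940 positive control, DMSO negative.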
aSyn rescue = qHTS of alpha-syn Inhibitors; Yeast expressing alpha-synuclein, growth rescue, BacTiter-Glo, 24 h; AID 652106, 2013; 0.14% of 370,000 active; Potency, µM (highest dose often 46.1 µM), for inactives: at the highest dose growth rescue (activation), usual class: activators; also: % of control where 0% means no effect; nearly all actives have a fitted effect of over 65% in size
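Rescue of yeast growth: cells expressing toxic alpha-synuclein, induced in galactose at OD600 0.02, incubated with compound 24 h at 30 C. ATP luminescence quantified growth; inhibitors of toxicity appear as activators.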
Starred values were filed as active, the others as inactive; i = inactive; ? = inconclusive; . = no result shown; ! = not active in a repeat; [ ] = another dose, or the depositor's remark. Calls follow the shape of the dose curve; as a rule, active = well fitted curve in the direction sought with a large enough effect; inconclusive = small, poorly fitted or top-dose-only effect, or another doubt; inactive = no such curve, though single readings can be large; an effect the other way counts as inactive or inconclusive. Potency is read from the fitted curve at half-maximal effect.

SMILES | TDP43 rescue | Abeta yeast res | FUS suppressor | aSyn rescue
CC(C)C[C@H](NC(=O)c1nc[nH]c1C(=O)NC1CCN(C(=O)OC(C)(C)C)CC1)C(=O)OCc1ccccc1 | 8% | i | ? | 0%
Cc1nc(N2CCCC2)c2c(C(=O)N3CCN(c4cccc(C)c4C)CC3)c(C)oc2n1 | ? | i | i | .
O=C(CN1CCCN(Cc2ccccc2F)S1(=O)=O)Nc1ccc(F)c(Cl)c1 | 11µM* | ? | i | .
CC(C)Sc1nc(N)nc(-c2cccs2)c1C#N | 18µM* | i[9.22 µM] | i | 0%
C/C(=N/Nc1nc(C)c(C)s1)c1cccc([N+](=O)[O-])c1 | ? | i | i | -7%
CS(=O)(=O)N1CCN(c2ccc([N+](=O)[O-])c3cccnc23)CC1 | 9% | i | i | 12%
Cc1ccc(C)c(S(=O)(=O)N2CCCN(C)CC2)c1 | -24% | i | i | -1%
CN(C(=O)COc1ccccc1)C1CCS(=O)(=O)C1 (configuration not stated) | 11% | i | i | 1%
CC(=O)c1ccc(N/N=C(/C(N)=O)C2=NC(C)(C)Cc3ccccc32)cc1 | 15% | i | i | 0%
O=S(=O)(c1c(Cl)sc(Cl)c1Br)N1CCCC1 | 11µM* | i | i | 10%
Cc1nnc(SC(C)C(=O)Nc2nccs2)s1 (configuration not stated) | 13% | i | i | -2%
COc1ccc2c(c1)C(c1ccccc1)NC(=O)C2 (configuration not stated) | -1% | i | i | 9%
CCOc1ccc(CCNC(=O)Cn2ccc3cc(S(=O)(=O)N4CCCCC4)ccc32)cc1 | 12% | i | 18µM* | .
CC(C)c1ccc(C2=CC(c3ccc(C(C)C)cc3)n3nnnc3N2)cc1 (configuration not stated) | -3% | i | i | .
CCc1ccc(C(=O)c2cn(CC(=O)Nc3ccc(F)c(F)c3)c3cc(OC)c(OC)cc3c2=O)cc1 | -8% | i | ? | .
N=c1c2ccccc2nc2n1CCCCCCC2 | 21% | i | i | 2%
COc1ccc(-c2coc3c(C(=O)Nc4cccnc4)cccc23)c(C)c1 | 18µM* | i | ? | -13%
COc1ccc(C(=O)CC2(O)C(=O)N(Cc3cccc(C(F)(F)F)c3)c3ccccc32)cc1 (configuration not stated) | 22µM* | i | ? | ?
O=C(NCCc1csc(-c2ccc(Cl)cc2)n1)c1ccco1 | 16µM*! | i | i | -14%
CSC1=NSC2=NC(=O)/C(=C\c3cccs3)C(=N)N12 | -49% | i | . | -1%
CCOC(=O)c1ccc(-c2ccc(/C=C(\C#N)C(=O)NCC3CCCO3)o2)cc1 (configuration not stated) | 19% | i | . | 0%
CC(C)c1nc2scc(-c3ccc(Cl)cc3)c2c(=O)n1N | 14µM* | i | i | 14%
O=Cc1c(Sc2ccccn2)nc2ccccn2c1=O | -14% | i | i | 0%
COc1ccc(-c2c3c(=O)n(C)c(=O)n(C)c3c3c(-c4cccc(C)c4)nc4ccccc4n23)cc1 | 16µM* | i | i | .
O=S(=O)(NCc1ccccc1Cl)c1ccc(-c2cnc(C3CC3)o2)cc1 | 22µM* | i | i | .
SMILES | TDP43 rescue | Abeta yeast res | FUS suppressor | aSyn rescue
CCc1ccccc1Nc1nc2ccccc2c2nncn12 | 18µM* | i | i | .
O=C(Nc1ccc(Cl)cc1)C1Cc2c(-c3ccccc3)ccnc2O1 (configuration not stated) | 35µM* | i | i | ?
COC(=O)c1ccc(COc2ccc(F)cc2)o1 | 23% | i | i | 1%
CC(C)CCn1c(/C=C/c2ccccc2)nc2ccccc21 | 14µM* | i | i | .
COc1ccc(S(=O)(=O)Nc2cc3c4c(c2)CCN4C(=O)CC3)cc1 | 0% | i | i | -5%
Cn1nc(C(=O)NCc2ccc(F)cc2)c2c1-c1ccccc1S(=O)(=O)C2 | 10% | i | ? | 1%
CSc1nnc2c3cc(F)ccc3n(C)c2n1 | 6.3µM* | i | i | 2.8µM*
CCOC(=O)c1nnc(-c2ccccc2)nc1NC | ? | i | i | 12%
CC1=C(C(=O)N(C)C)CC(CC(=O)NCc2cccc3ccccc23)C(=O)N1Cc1ccc(C(C)(C)C)cc1 (configuration not stated) | 0% | i | ? | 6%
COC(=O)NC(=S)Nc1ccc(Oc2ccc(Cl)cc2Cl)c(Cl)c1 | 18µM* | i | i | -19%
Cc1cccc(C(=O)NCC(c2ccc3c(c2)OCO3)N2CCOCC2)c1 (configuration not stated) | 26% | i | i | .
COc1ccc(N2CCN(C(=O)CCc3c(C)nc4c(-c5ccccc5)c(C)nn4c3C)CC2)cc1 | 22µM* | i | ? | .
Cc1ccc(-c2csc3nc[nH]c(=S)c23)cc1 | 18µM* | i | i | 9%
CCCCNc1ccc(C(F)(F)F)cc1S(=O)(=O)NCCc1ccc(F)cc1 | -3% | i | i | -17%
CCC1=Nc2cc(C(=O)NCc3ccco3)ccc2Sc2ccccc21 | ? | i | i | 10%
CCn1c(SCC(=O)Nc2nc(-c3ccc(C)cc3)cs2)nnc1-c1ccccc1 | -3% | i | i | -12%
Cc1ccccc1NC(=O)C1C2C=CC(C3CC23)C1C(=O)O (configuration not stated) | 11µM* | i | i | 0%
CC(C)NC(=O)N1CC(c2ccccc2)C(c2ccc(Cl)cc2)=N1 (configuration not stated) | 25% | i | i | 4%
O=C(CSCC(=O)N1CCCc2ccccc21)Nc1nc(-c2ccccc2)cs1 | 11µM* | i | ? | -17%
CCOc1cc(C)c(Cl)cc1S(=O)(=O)NCc1ccc2c(c1)OCO2 | 14µM* | i | i | 11%
O=C1OCCN1C(=O)[C@H]1[C@H](c2ccc(Cl)cc2)C(c2ccc(F)cc2)=NN1c1ccc(Br)cc1 | -23% | i | ? | 10µM*
COCc1ccc(C(=O)N2CCC(CCC(=O)Nc3cccc(C)c3)CC2)s1 | 14% | i | i | -3%
O=C(CSc1nc2ccccc2s1)N1c2ccccc2Sc2ccccc21 | 17% | i | i | 0%
CC(C)S(=O)(=O)c1oc(-c2ccc(F)cc2)nc1S(=O)(=O)c1ccccc1 | 13µM* | i | i | .
Cn1c(-c2ccccc2F)cc2onc(-c3ccccc3)c2c1=O | 20µM* | i | i | -12%
SMILES | TDP43 rescue | Abeta yeast res | FUS suppressor | aSyn rescue
O[C@@H]1COC(Nc2ccc(N=Nc3ccccc3)cc2)C[C@@H]1O (some centres not stated) | 13µM* | i | i | -2%
O=C(Nc1c(O)c2ccccc2oc1=O)c1ccccc1Cl | 2.5µM* | i | i | .
Cc1nc(-c2cc(C#N)c(Sc3cccc(C(F)(F)F)c3)nc2C)cs1 | 4% | i | i | -8%
CCOC(=O)c1ccc(CNc2ncnc3nc[nH]c23)cc1 | . | . | . | 25µM*
Cc1ccc(S(=O)(=O)NCCc2ccc(S(N)(=O)=O)cc2)cc1 | -13% | i | i | .
CCOC(=O)c1[nH]c2ccc(C(=O)OC)cc2c1C(=O)OCC | 21% | i | i | 8%
